Each structure is given as a SMILES string. Where “and” joins values, the source holds several entries; their conditions need not be identical. Equal values may be shown once. About 83,000 compounds went through this panel and 20% of them were active in at least one assay; those are over-represented in the sample as a whole.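 Testing used 96-well plates and a 48-hour single-concentration exposure. Example: -40 means 40% of the starting cells died.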 Calls of active or inactive are those of the source. The calls were made as follows: active = growth percent below 10; inactive = the rest.

The test system of this assay is MDA-MB-468 breast. The assay is described as follows: NCI-60 one-dose screen, 48 h (100 = growth as untreated, 0 = no growth, -100 = all killed). The following applies: 10 µM unless noted.
For `C#CCn1c(C)cc(C)c(C#N)c1=O`, the growth is 132% (inactive).
Regarding `C=C(C=O)[C@@H]1CC=C(C=O)CC1`, the growth was 20.2% (inactive).
Take `CCOC(=O)c1c(C(F)(F)F)n([O-])c2ccc(Cl)cc2[n+]1=O`: the growth was -55.3% (active).
`COc1ccc2sc3cccc(NCCN(C)C)c3c(=O)c2c1`: the growth is 52.3% (inactive) and -82% (active).
Regarding `Nc1ccc(-n2c(=O)oc3ccc(Cl)cc3c2=O)c(Cl)c1`, the growth is -6.87% (active).
In the case of `CC(=O)O[C@]1(C(C)=O)CCC2C3C[C@H](C)C4=CC(=O)CC[C@]4(C)C3CC[C@@]21C` (stereo not given in full), the growth is 86.4% (inactive).
Turning to `O=[N+]([O-])c1ccc(S(=O)Cc2ccccc2)c([N+](=O)[O-])c1` (stereo not given), the growth is -56% (active) and -64.1% (active).
The figure for `CC1OC(C(=O)N2CCN(CCO)CC2)CC1COC1CCCCC1` (stereo not given) is 94.6% [50 µM] (inactive); for `COc1cc(NCc2cn(-c3ccc(C(=O)O)cc3)nc2-c2ccc(C(=O)O)cc2)cc(OC)c1OC` it is 102% (inactive); for `COc1cc(CNS(=O)(=O)c2ccc(C)cc2)ccc1OCc1cn(-c2ccccc2)nn1` it is 70.7% (inactive).
With `CC(O)COc1ccc(-c2ccccc2)cc1` (stereo not given), the growth is 102% (inactive).
In the case of `Oc1ccc(CCl)c2cccnc12`, the growth was 86.2% (inactive).
With `O=C1/C(=C\c2cccc(OCCCCCOc3ccc(Cl)cc3)c2)N=C2SCCCN12` the figure was 9.3% (active).
Take `Cc1nc2ccccc2c(N)c1-c1cc(C)c2c(C)nc3ccccc3c2n1`: the growth is -94.8% (active).
With `Cc1nn(-c2cccc(Cl)c2)c(C)c1N=Nc1ccc(Br)cc1` the figure was 97.6% (inactive).
Take `COc1cc(NCC(O)CN(CC(C)C)CC(C)C)c2nc(C)ccc2c1` (stereo not given): the growth was -6.94% (active).
With `O=C(Nc1ccc2ncnc(Nc3cccc(C(F)(F)F)c3)c2c1)c1cccs1` the figure was -2.49% (active); with `CCOC(=O)c1c(C)oc2ncnc(N3CCN(C(=S)Nc4ccccc4)CC3)c12`, 85.2% (inactive); with `Cn1c2c(cc(S(=O)(=O)c3ccccc3)c1=O)CCc1c-2cnn1-c1ccccc1Cl`, 91.9% (inactive).
The figure for `BrCCCc1n(Cc2ccc3ccccc3c2)c2ccccc2[n+]1Cc1ccc2ccccc2c1` is -68% (active).
As for `C1CCc2onc(-c3noc4c3CCCCC4)c2CC1`, the growth is 108% (inactive).
With `N#Cc1cccc(-c2ccc3c(c2)NC(=O)/C3=C\c2ccc[nH]2)c1` the figure was -20.1% (active).
As to `Cc1cc(N[C@@H]2CCC[C@H](Nc3ccnc4cc(Cl)ccc34)C2)nc(N2CCCCCC2)n1`, the growth is -65.8% (active).
With `O=S(=O)(NCCCNc1nccc(-c2c(-c3ccc(F)cc3)nc3sccn23)n1)c1ccc2ccccc2c1` the figure was 51.8% (inactive).
For `Cc1ccc(Cc2cnc(NC(=O)/C=C/c3ccc(C)o3)s2)cc1`, the growth was -0.221% (active).
The figure for `Cn1c(=O)c2[nH]c(C(O)C(O)C(O)C(O)CO)nc2n(C)c1=O` (stereo not given) is 118% (inactive); for `COc1ccc(Nc2ncc(C(N)=O)c(NCCCNC(=O)C3CCC3)n2)cc1` it is 33.1% (inactive).
`CC(C)=NNc1ccc([N+](=O)[O-])cc1[N+](=O)[O-]`: the growth was 96% (inactive).
In the case of `Cc1cc2nc3c4cc(O)ccc4n(CCN(C)C)c3nc2cc1C`, the growth is -38.4% (active).
For `N#Cc1cnc2cc(OC[C@H](O)CO)c(NC(=O)CC3CSSC3)cc2c1Nc1ccc(OCc2cccc(F)c2)c(Cl)c1`, the growth was -78.3% (active).
For `CN1C(=O)N(c2ccccc2)C2N=C(N/N=C/c3ccccc3)SC21` (stereo not given), the growth is -11.5% (active).
Turning to `O=C(O)C1C2CC3C(OC(=O)C31)C2Br` (stereo not given), the growth was 93.2% (inactive) and 72.3% (inactive).
The figure for `O=C(CSc1nc(-c2ccccc2)cn1-c1ccc(Cl)cc1)c1ccc([N+](=O)[O-])cc1` is 72.5% (inactive).
`O=[N+]([O-])c1cccc(-c2nc3sccn3c2-c2ccnc(NCCCNS(=O)(=O)c3ccc(F)cc3)n2)c1`: the growth is -8.54% (active).
`Nc1nc(N)c(N=Nc2ccccc2)c(-c2ccccc2)n1`: the growth is 8.67% (active).
Consider `O=C1C(Cl)=C(Nc2ccccn2)C(=O)c2ccccc21`, for which the growth is 37.1% (inactive).
Take `CC/C(=C(/c1ccc(OCCN(C)C)cc1)c1ccc(OC(=O)CCCCC(=O)c2c(C)[nH]c(/C=C3\N=C(c4ccc[nH]4)C=C3OC)c2C)cc1)c1ccccc1`: the growth is 47.5% (inactive).
The figure for `CC(=O)Oc1ccccc1C(=O)N=C1[Se]CCN1C(=O)c1ccccc1OC(C)=O` is -25.6% (active).
As for `CCC(NC(c1cc2cccc3ccc4cccc1c4c32)c1nnnn1C(C)(C)C)C1CCCCC1` (stereo not given), the growth is 7.35% (active).
Consider `NC(=O)c1c(NC(=O)c2ccccc2C(F)(F)F)sc2c1CCC(=O)C2`, for which the growth is 14.9% (inactive).

The record behind these values is PubChem BioAssay (NCI).
